# Test results taken from the supplement of paper PMC9942566.
# ± gives the standard deviation of the averaged measurements.
# Test system: Serratia marcescens K904 PosmB-luxCDABE reporter (pMQ747)
# Assay: PosmB-lux reporter fold induction (RLU/OD600 relative to no-compound control), highest over Biolog concentrations; higher = stronger Rcs reporter activation
# Conditions: wild type K904; 4 h
# Procedure: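 Serratia marcescens K904 (wild type) or its isogenic ΔrcsB mutant, carrying the Rcs-dependent PosmB-luxCDABE reporter plasmid pMQ747, was grown in LB at OD600 0.1 in Biolog Phenotype MicroArray plates PM11-20 for 4 h at 30-32°C. Each compound is present at 3-4 proprietary concentrations (not stated); per the Fig. S1 legend the value given is the highest fold over those wells. Three independent trials.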
row,Structure (SMILES),PosmB-lux reporter fold induction
1,"N[C@H](CO)C(=O)O [D-serine] (Biolog plate: PM17, well positions: A2-4)",2.39 ± 1.2
2,"CNC(C)C1CCC(N)C(OC2C(N)CC(N)C(OC3OCC(C)(O)C(NC)C3O)C2O)O1 (stereo not given) [Gentamicin] (Biolog plate: PM11, well positions: G5-8)",1.41 ± 0.081
3,"[Na+].[Na+].[O]=[W](=[O])([O-])[O-] [sodium tungstate] (Biolog plate: PM17, well positions: E9-12)",1.69 ± 0.46
4,"CO[C@H]1/C=C/O[C@@]2(C)Oc3c(C)c(O)c4c(O)c(c(/C=N/N5CCN(C)CC5)c(O)c4c3C2=O)NC(=O)/C(C)=C\C=C\[C@H](C)[C@H](O)[C@@H](C)[C@@H](O)[C@@H](C)[C@H](OC(C)=O)[C@@H]1C [Rifampicin] (Biolog plate: PM12, well positions: H5-8)",4.01 ± 0.98
5,"CO[C@H]1/C=C/O[C@@]2(C)Oc3c(C)c(O)c4c(O)c(cc(O)c4c3C2=O)NC(=O)/C(C)=C\C=C\[C@H](C)[C@H](O)[C@@H](C)[C@@H](O)[C@@H](C)[C@H](OC(C)=O)[C@@H]1C [rifamycin SV] (Biolog plate: PM16, well positions: E9-12)",4.24 ± 0.58
